The values below come from PubChem BioAssay (EPA / NIEHS).

Inconclusive results are not listed. Activity calls are given as the source filed them. Rule for the calls: active = hit-call score of the fitted dose curve at least 0.9, where 1 is the maximum; inconclusive = response in the unintended direction; inactive = score below 0.9.

Usually AC50 stands for the midpoint of the concentration-response curve, whichever way the signal moves.

guinea pig Opioid, Kappa 1 Receptor (OpiateK), OPRK1 (gene 100135587), sequence (P41144 whole entry, looked up): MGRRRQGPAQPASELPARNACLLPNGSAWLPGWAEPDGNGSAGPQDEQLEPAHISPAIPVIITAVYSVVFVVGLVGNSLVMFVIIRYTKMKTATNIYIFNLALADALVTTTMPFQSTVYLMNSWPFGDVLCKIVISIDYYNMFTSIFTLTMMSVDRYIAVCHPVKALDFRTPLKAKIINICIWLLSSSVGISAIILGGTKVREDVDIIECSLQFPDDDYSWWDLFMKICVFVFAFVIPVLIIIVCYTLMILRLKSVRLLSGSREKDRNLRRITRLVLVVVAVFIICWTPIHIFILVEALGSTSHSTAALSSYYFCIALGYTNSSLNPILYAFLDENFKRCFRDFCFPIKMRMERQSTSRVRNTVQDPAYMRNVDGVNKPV

The first test relates to guinea pig Muscarinic, Peripheral (Mperiperal) Receptor, Non-selective Binding, gene 100379235. Nature of the test: NVS_GPCR_gMPeripheral_NonSelective: NovaScreen (NVS) G Protein-Coupled Receptor Assay for guinea pig Muscarinic, Peripheral (Mperiperal) Receptor, Non-selective Binding (AID 2283250). As for the experimental part: NVS_GPCR_gMPeripheral_NonSelective is a biochemical, single-readout assay that uses extracted gene-proteins from Guinea pig bladder membranes in a tissue-based cell-free assay. Measurements were taken 1 hour after chemical dosing in a 48-well plate.NVS_GPCR_gMPeripheral_NonSelective is one of one assay component(s) measured or calculated from the NVS_GPCR_gMPeripheral_NonSelective assay. It is designed to make measurements of radioligand binding, a form of binding reporter, as detected with scintillation counting signals by Filter-based radiodetection technology.Data from the assay component NVS_GPCR_gMPeripheral_NonSelective was analyzed into 1 assay endpoint. This assay endpoint, NVS_GPCR_gMPeripheral_NonSelective, was analyzed in the positive analysis fitting direction relative to DMSO as the negative control and baseline of activity. Using a type of binding reporter, loss-of-signal activity can be used to understand changes in the binding as they relate to the gene Chrm3. Furthermore, this assay endpoint can be referred to as a primary readout, because the performed assay has only produced 1 assay endpoint. To generalize the intended target to other relatable targets, this assay endpoint is annotated to the gpcr intended target family, where the subfamily is rhodopsin-like receptor.
Binding assays used specific radioligands (tritiated, iodinated) with non-radioactive competitive displacement ligands in agonist or antagonist protocols (as indicated) and various reference compounds and inhibitors to titrate specific binding to receptors and transporters. Most enzyme assays (CYPs, kinases, phosphatases, proteases, HDACs) used recombinant protein and specific substrates (fluorescence mostly, some colorimetric and radioactive) and inhibitors, followed by a biochemical separation of substrate and product. All assays for the biochemical HTS were initially run in duplicate at a single concentration (10 uM for CYP450 assays and 25 uM for all others). Assay-chemical combinations meeting a pre-defined threshold (e.g., 30% inhibition and other criteria defined below) were then run in singleton concentration-response format with maximum concentration of 20 uM for CYPs and 50 uM for all others. Each assay was run with positive and negative controls, and concurrent controls on every plate. The follow-up (secondary) screen tested active chemical-pairs in concentration series, as well as a few additional assays not tested in the primary screen, some selected negative inactives, and several cases re-run in the concentration series for confirmatory purposes.
`CN1CCC[C@H]1c1cccnc1`: the call was inactive.
On the same count and under the same terms, to `CCCCCCCC(=O)O` belongs “inactive”.
Take `CCN(CC)CCNc1ccc(CNC=O)c2sc3ccc(OC)cc3c(=O)c12`: the concentration at half-maximal activity (AC50) is 5.83 µM (active).
Still for that read-out and setting: next, `CC(=O)NC1(c2cccc(F)c2)CCN(CC[C@@]2(c3ccc(Cl)c(Cl)c3)CN(c3ccccc3)C(=O)CO2)CC1`: 20.8 µM (active); `CCCOc1sc(C(=O)N2CCC(c3cc(CN)ccc3F)CC2)c(C)c1Br`: 23.2 µM (active).

A further test addresses guinea pig Opioid, Kappa 1 Receptor (OpiateK), OPRK1 (gene 100135587) (UniProt P41144). Nature of the test: NVS_GPCR_gOpiateK: NovaScreen (NVS) G Protein-Coupled Receptor Assay for guinea pig Opioid, Kappa 1 Receptor (OpiateK) (AID 2283252).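 Note: radioligand displacement from kappa opioid receptor in guinea pig cerebellar membranes; active means reduced radioligand binding relative to DMSO.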 The method, boiled down:
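Guinea pig cerebellar membranes, radioligand displacement with filter-based scintillation counting, 2 h after dosing. Primary screen single concentration 25 uM in duplicate; actives retested in concentration series; loss of binding fitted versus DMSO.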
As to `CN1CCN(c2ccccc2/C=C2\SCCN(c3ccc(Cl)c(Cl)c3)C2=O)CC1`, the concentration at half-maximal activity (AC50) is 3.39 µM (active).
For the compound `CC[C@H](c1ccc(O)cc1)[C@@H](CC)c1ccc(O)cc1`, the outcome was inactive.
Take `CCCCCCCC(=O)O`: the result was inactive.
Turning to `CCN(CC)CCNc1ccc(CNC=O)c2sc3ccc(OC)cc3c(=O)c12`, the half-maximal activity concentration (AC50) was 25 µM (active).
On the same count and under the same terms, next, `CC[C@H](C)[C@@H](C(=O)O)n1sc2ccccc2c1=O`: 12.7 µM (active).
Regarding `CCCCCCCCCCCCc1ccccc1S(=O)(=O)O`, the compound was called inactive.
`CC(=O)NC1(c2cccc(F)c2)CCN(CC[C@@]2(c3ccc(Cl)c(Cl)c3)CN(c3ccccc3)C(=O)CO2)CC1`: the AC50 was 20.8 µM (active).
Consider `C#C[C@]1(O)CC[C@H]2[C@@H]3CCC4=CC(=O)CC[C@@H]4[C@H]3CC[C@@]21C`, for which the call was inactive.
Same read-out and setting: to `CCCOc1sc(C(=O)N2CCC(c3cc(CN)ccc3F)CC2)c(C)c1Br` belongs “inactive”.
